# Laboratory results: the supplement of paper PMC8728848
# The entries come from a sample that favours the strongest signals as a whole.
# Assays:
# Assay in all cases: glycan array binding signal (z-score within array); higher = stronger binding
# Settings in all cases: glycan notation: IUPAC condensed, linker removed
# [1] = biological target: Fuc(a1-2)Gal(b1-3)[Fuc(a1-4)]GlcNAc
# In short: (§1)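 Glycan array data were curated from 3228 arrays in the Consortium for Functional Glycomics database and kept only where the protein sequence was available. Glycan names were converted to IUPAC-condensed notation, and columns mapping to the same glycan were averaged. The binding signal is a within-array Z-score, averaged across arrays of the same protein sequence at different concentrations or buffers and across linkers. Negative Z-scores can be read as non-binding.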
# Fuc(a1-2)[Gal(a1-3)]Gal = biological target: Fuc(a1-2)[Gal(a1-3)]Gal
# In short: as §1
# [2] = biological target: Fuc(a1-2)[Gal(a1-3)]Gal(b1-4)Glc
# In short: as §1
# [3] = biological target: Fuc(a1-2)[GalNAc(a1-3)]Gal(b1-3)GalNAc(a1-3)[Fuc(a1-2)]Gal(b1-4)GlcNAc
# In short: as §1
# [4] = biological target: Fuc(a1-2)[GalNAc(a1-3)]Gal(b1-3)GalNAc(b1-3)Gal(a1-4)Gal(b1-4)Glc
# In short: as §1
# [5] = biological target: Fuc(a1-2)[GalNAc(a1-3)]Gal(b1-3)GlcNAc(b1-2)Man(a1-3)[Fuc(a1-2)[GalNAc(a1-3)]Gal(b1-3)GlcNAc(b1-2)Man(a1-6)]Man(b1-4)GlcNAc(b1-4)[Fuc(a1-6)]GlcNAc
# In short: as §1
# [6] = biological target: Fuc(a1-2)[GalNAc(a1-3)]Gal(b1-4)GlcNAc(b1-6)GalNAc
# In short: as §1
# Gal(a1-3)Gal(b1-3)GlcNAc = biological target: Gal(a1-3)Gal(b1-3)GlcNAc
# In short: as §1
# Gal(a1-3)Gal(b1-4)Glc = biological target: Gal(a1-3)Gal(b1-4)Glc
# In short: as §1
# [7] = biological target: Gal(a1-3)Gal(b1-4)GlcNAc(b1-2)Man(a1-3)[Gal(a1-3)Gal(b1-4)GlcNAc(b1-2)Man(a1-6)]Man(b1-4)GlcNAc(b1-4)GlcNAc
# In short: as §1
# [8] = biological target: Gal(a1-3)Gal(b1-4)[Fuc(a1-3)]GlcNAc(b1-2)Man(a1-3)[Gal(a1-3)Gal(b1-4)[Fuc(a1-3)]GlcNAc(b1-2)Man(a1-6)]Man(b1-4)GlcNAc(b1-4)GlcNAc
# In short: as §1
# Gal(a1-3)GalNAc = biological target: Gal(a1-3)GalNAc
# In short: as §1
# [9] = biological target: Gal(a1-3)[Gal(a1-4)]Gal(b1-4)GlcNAc
# In short: as §1
# [10] = biological target: Gal(a1-4)Gal(b1-4)GlcNAc(b1-2)Man(a1-3)[Gal(a1-4)Gal(b1-4)GlcNAc(b1-2)Man(a1-6)]Man(b1-4)GlcNAc(b1-4)GlcNAc
# In short: as §1
# [11] = biological target: Gal(a1-4)Gal(b1-4)GlcNAc(b1-3)Gal(b1-4)Glc
# In short: as §1
# Gal(b1-3)Gal(b1-4)GlcNAc = biological target: Gal(b1-3)Gal(b1-4)GlcNAc
# In short: as §1
# Gal(b1-3)GlcNAc = biological target: Gal(b1-3)GlcNAc
# In short: as §1
# [12] = biological target: Gal(b1-3)GlcNAc(b1-3)Gal(b1-4)GlcNAc
# In short: as §1
# [13] = biological target: Gal(b1-3)GlcNAc(b1-3)Gal(b1-4)[Fuc(a1-3)]GlcNAc(b1-6)[Gal(b1-3)GlcNAc(b1-3)]Gal(b1-4)Glc
# In short: as §1
# [14] = biological target: Gal(b1-3)[Fuc(a1-4)]GlcNAc(b1-2)Man(a1-3)[Gal(b1-3)[Fuc(a1-4)]GlcNAc(b1-2)Man(a1-6)]Man(b1-4)GlcNAc(b1-4)[Fuc(a1-6)]GlcNAc
# In short: as §1
# Gal(b1-4)Glc6S = biological target: Gal(b1-4)Glc6S
# In short: as §1
# [15] = biological target: Gal(b1-4)GlcNAc(a1-6)Gal(b1-4)GlcNAc
# In short: as §1
# [16] = biological target: Gal(b1-4)GlcNAc(b1-2)Man(a1-3)[Gal(b1-4)GlcNAc(b1-2)Man(a1-6)]Man(b1-4)GlcNAc(b1-4)GlcNAc
# In short: as §1
# [17] = biological target: Gal(b1-4)GlcNAc(b1-2)[Gal(b1-4)GlcNAc(b1-4)]Man(a1-3)[Gal(b1-4)GlcNAc(b1-2)[Gal(b1-4)GlcNAc(b1-6)]Man(a1-6)]Man(b1-4)GlcNAc(b1-4)GlcNAc
# In short: as §1
# [18] = biological target: Gal(b1-4)GlcNAc(b1-3)Gal(b1-3)GalNAc
# In short: as §1
# [19] = biological target: Gal(b1-4)GlcNAc(b1-3)Gal(b1-4)GlcNAc(b1-2)Man(a1-3)[Gal(b1-4)GlcNAc(b1-3)Gal(b1-4)GlcNAc(b1-2)Man(a1-6)]Man(b1-4)GlcNAc(b1-4)GlcNAc
# In short: as §1
# [20] = biological target: Gal(b1-4)GlcNAc(b1-3)Gal(b1-4)GlcNAc(b1-2)[Gal(b1-4)GlcNAc(b1-3)Gal(b1-4)GlcNAc(b1-6)]Man(a1-6)[Gal(b1-4)GlcNAc(b1-3)Gal(b1-4)GlcNAc(b1-2)Man(a1-3)]Man(b1-4)GlcNAc(b1-4)[Fuc(a1-6)]GlcNAc
# In short: as §1
binder,measurement,setting,value
PX14375C-bth-509-28-509 (Bacteroides thetaiotaomicron) (protein) RSPQGQFTEDDNPNALVNGKIYNVYTMMRSFDITAGTPAIAIHYLRSEDSEKGSIPSDGSDVAEMYDDFLYTPTNGLLGSYWGKNYAIIYQCNDILDAIAEKETAGQTETEDIINKGEASFFRAYCYFNLVRAFGEVPLVTYKINDASEANIPKTTADKIYEQIDTDLKTAEESLPETWSTEYTGRLTWGAARSLHARTYMMRSDWDNMYKASTDVINKGLYNLKTPYNEIFTDDGENSGGSIFELQCTATAALPQSDVIGSQFCEVQGVRGAGQWDLGWGWHMATQLMADAYETGDPRKNATLLYFRKTDDEPITPENTNEPYGESPISPAMGAYFNKKAYTDPALRKEYTNKGFWVNIRLIRYSDVVLMAAEAANEKNIPGEAVDYLEMVRARARGTNTNILPKITTNDQGELREAIRHERRVELGLEPDRFYDLVRWGIASEVLHAAGKVNYQDKNALLPLPQSEIDKSKGVLVQNPDY,glycan array binding signal (z-score),[1],-0.397
same,glycan array binding signal (z-score),Fuc(a1-2)[Gal(a1-3)]Gal,-0.193
same,glycan array binding signal (z-score),[2],0.04
same,glycan array binding signal (z-score),[3],-0.112
same,glycan array binding signal (z-score),[4],-0.355
same,glycan array binding signal (z-score),[5],-0.19
same,glycan array binding signal (z-score),[6],3.04
same,glycan array binding signal (z-score),Gal(a1-3)Gal(b1-3)GlcNAc,-0.256
same,glycan array binding signal (z-score),Gal(a1-3)Gal(b1-4)Glc,-0.196
same,glycan array binding signal (z-score),[7],0.762
same,glycan array binding signal (z-score),[8],1.41
same,glycan array binding signal (z-score),Gal(a1-3)GalNAc,-0.254
same,glycan array binding signal (z-score),[9],2.55
same,glycan array binding signal (z-score),[10],-0.374
same,glycan array binding signal (z-score),[11],-0.341
same,glycan array binding signal (z-score),Gal(b1-3)Gal(b1-4)GlcNAc,-0.316
same,glycan array binding signal (z-score),Gal(b1-3)GlcNAc,-0.186
same,glycan array binding signal (z-score),[12],-0.144
same,glycan array binding signal (z-score),[13],-0.581
same,glycan array binding signal (z-score),[14],0.351
same,glycan array binding signal (z-score),Gal(b1-4)Glc6S,0.533
same,glycan array binding signal (z-score),[15],-0.071
same,glycan array binding signal (z-score),[16],6.16
same,glycan array binding signal (z-score),[17],1.28
same,glycan array binding signal (z-score),[18],-0.287
same,glycan array binding signal (z-score),[19],4.35
same,glycan array binding signal (z-score),[20],12.3
